Laboratory results from PubChem BioAssay (NCATS).
Results filed as inconclusive are left out. The source made the active and inactive calls. Calls come from the whole dose curve; as a rule, active = well fitted inhibition curve with a large enough effect; inconclusive = small, poorly fitted or top-dose-only effect; inactive = no such curve, though single readings can be large or run the other way.

Assay: qHTS assay for measurement of the activity of small molecule inhibitors on Zika virus induced Caspase-3 activity in human iPSC derived neural progenitor cells (hNPCs) (AID 1224857); note: % of control where 0% means no effect; nearly all actives have a fitted effect of over 65% in size
Conditions: hNPCs ZIKV-induced caspase-3/7, Caspase-Glo luminescence, 6 h; series mostly up to 45.7 µM; activity change, negative = inhibition: at the top concentration
From the text: National Center for Advancing Translational Sciences [NCATS]
Johns Hopkins University School of Medicine
Increase in the Caspase-3 activity indicates an activation of apoptosis cell death pathway caused by Zika virus infection in certain types of neuronal cells including human neural progenitor cells (hNPCs), astrocytes, and astrocytoma cell line (SNB-19). This cell-based caspase-3 activity assay measures the increased caspase-3 activity in the human iPSC derived neural progenitor cells (hNPCs) after a 6-hour Zika virus infection with a luminescence readout. A decrease in the luminescence signal in this assay by small molecule treatment indicates an inhibitory effect of that small molecule on the Zika virus induced caspase-3 activity that may correlate with its effect on reduction of Zika virus caused cell death.
The medium for hNPCs consists of DMEM/F12, N2 supplement (ThermoFisher, Cat.# 17502048), NEAA (ThermoFisher, Cat. # 11140050), 2 ug/ml heparin, 2 uM cyclopamine, and B27 (ThermoFisher, Cat. # 17504044). A Caspase-Glo 3/7 assay kit (catalog number G8092; Promega, Madison, WI) was used to detect caspase-3 activity induced by Zika virus infection in human cells. The reagent mixture was reconstituted as described in the protocol from the manufacturer. Polystyrene tissue culture treated and PDL coated white plates were obtained from Greiner Bio-One (Monroe, NC). Cells were seeded in 384- or 1536-well assay plates and cultured at 37 C with 5% CO2 for 16 to 20 hours. The typical cell seeding density in the 1536-well plate assay is 350 cells/well in 3 ul medium for hNPCs in tissue culture treated plates. Compounds were added to cells and incubated for one hour before addition of ZIKV solution to cells (2 FFU/cell). After incubation at 37 C with 5% CO2 for 6 hours, the reagent mixture of Caspase-Glo 3/7 assay kit was added to each well, followed by incubation at room temperature for 30 minutes. The luminescence intensity of the assay plates was measured using a ViewLux plate reader (PerkinElmer). Data were normalized by using the cell-containing wells without ZIKV as a negative control (0% induction of caspase 3/7 activity) and wells containing ZIKV infected cells (Caspase-3 activity induced) as a positive control (100% induction of caspase 3 activity). The percentage inhibitions of the increased Caspase-3 activity by small molecule inhibitors were then calculated.

**Q.** For `OC1C(O)C(O)C(O)C(O)C1O` (stereo not given), which “activity change, negative = inhibition” value is on record?
**A.** Its value is 0% (inactive).

**Q.** Which “activity change, negative = inhibition” value does the source give for `CCOc1ccccc1OCCN[C@H](C)Cc1ccc(OC)c(S(N)(=O)=O)c1` here?
**A.** Its value is -3.21% (inactive).

**Q.** For `O=S(c1cc(Cl)cc(Cl)c1O)c1cc(Cl)cc(Cl)c1O`, which “activity change, negative = inhibition” value is on record?
**A.** The value was -3.36% (inactive).

**Q.** Which “activity change, negative = inhibition” value does the source give for `Cc1cc(CC(=O)O)c(C)n1-c1ccc(Cl)cc1` here?
**A.** The value was 9% (inactive).

**Q.** For `C#C[C@]1(O)CC[C@H]2[C@@H]3CCC4=Cc5oncc5C[C@]4(C)[C@H]3CC[C@@]21C`, which “activity change, negative = inhibition” value is on record?
**A.** The value was -10.6% (inactive).

**Q.** For `CN1CCN(CCC(=O)N2c3ccccc3Sc3ccc(C(F)(F)F)cc32)CC1`, which “activity change, negative = inhibition” value is on record?
**A.** The value was 17.7% (inactive).

**Q.** Which “activity change, negative = inhibition” value does the source give for `C[N+]1(CC2COC(c3ccccc3)(C3CCCCC3)O2)CCCCC1` (stereo not given) here?
**A.** Its value is -3.74% (inactive).

**Q.** Which “activity change, negative = inhibition” value does the source give for `NCCNC(=O)c1ccc(Cl)cn1` here?
**A.** The value was -1.09% (inactive).

**Q.** With `CC(C)Cn1cnc2c1c(=O)n(C)c(=O)n2C` as the molecule, how does the “activity change, negative = inhibition” value read?
**A.** The value was -12% (inactive).

**Q.** For `Cc1cc(C)cc(OCC2CNC(=O)O2)c1` (stereo not given), which “activity change, negative = inhibition” value is on record?
**A.** Its value is -26.3% (inactive).

**Q.** For `C#C[C@]1(O)CC[C@H]2[C@@H]3CCC4=CC(=O)CC[C@@H]4[C@H]3CC[C@@]21CC`, which “activity change, negative = inhibition” value is on record?
**A.** Its value is -21.7% (inactive).

**Q.** With `CCc1cc(Cl)c(OC)c(C(=O)NC[C@@H]2CCCN2CC)c1O` as the molecule, how does the “activity change, negative = inhibition” value read?
**A.** Its value is 24.1% (inactive).

**Q.** For `CN(C)CCOC(c1ccc(Cl)cc1)c1ccccn1` (stereo not given), which “activity change, negative = inhibition” value is on record?
**A.** The value was -5.92% (inactive).

**Q.** With `Cc1cc(NS(=O)(=O)c2ccc(N)cc2)nc(C)n1` as the molecule, how does the “activity change, negative = inhibition” value read?
**A.** Its value is 28.2% (inactive).

**Q.** Which “activity change, negative = inhibition” value does the source give for `CCCCCCCCCCCCCCCCO` here?
**A.** Its value is -5.32% (inactive).

**Q.** Which “activity change, negative = inhibition” value does the source give for `CC(=O)OCC1=C(C(=O)O)N2C(=O)[C@@H](NC(=O)CSc3ccncc3)[C@H]2SC1` here?
**A.** Its value is -20.4% (inactive).

**Q.** With `c1ccc(-c2nc[nH]c2-c2ccccc2)cc1` as the molecule, how does the “activity change, negative = inhibition” value read?
**A.** The value was -3.81% (inactive).

**Q.** For `CCCCCCCCOc1ccc(C(=O)c2ccccc2)c(O)c1`, which “activity change, negative = inhibition” value is on record?
**A.** The value was 4.62% (inactive).

**Q.** With `CN(C)CCN1C(=O)c2ccccc2N(C)c2ccccc21` as the molecule, how does the “activity change, negative = inhibition” value read?
**A.** The value was -3.92% (inactive).

**Q.** With `C[C@@]12C(=O)OC(=O)[C@]1(C)C1CCC2O1` as the molecule, how does the “activity change, negative = inhibition” value read?
**A.** Its value is 1.17% (inactive).

**Q.** Which “activity change, negative = inhibition” value does the source give for `OC(C#CCN1CCCC1)(c1ccccc1)c1ccccc1` here?
**A.** Its value is 37.9% (inactive).

**Q.** For `O=C(Nc1ccccc1)OCC(CN1CCCCC1)OC(=O)Nc1ccccc1` (stereo not given), which “activity change, negative = inhibition” value is on record?
**A.** The value was 9.49% (inactive).

**Q.** With `CCCN(CCC)S(=O)(=O)c1ccc(C(=O)O)cc1` as the molecule, how does the “activity change, negative = inhibition” value read?
**A.** The value was 3.13% (inactive).

**Q.** With `CC(C)[C@@H]1CC[C@@H](C)CC1=O` as the molecule, how does the “activity change, negative = inhibition” value read?
**A.** The value was -8.45% (inactive).

**Q.** For `CC(=O)NO`, which “activity change, negative = inhibition” value is on record?
**A.** Its value is -2.08% (inactive).

**Q.** Which “activity change, negative = inhibition” value does the source give for `O=C1OC(CN2CCOCC2)CN1/N=C/c1ccc([N+](=O)[O-])o1` (stereo not given) here?
**A.** The value was -6.95% (inactive).

**Q.** With `CC1(C)OC[C@@H]2O[C@@]3(C(=O)O)OC(C)(C)O[C@H]3[C@@H]2O1` as the molecule, how does the “activity change, negative = inhibition” value read?
**A.** Its value is 6.59% (inactive).

**Q.** For `NC1CCN(c2nc3c(cc2F)c(=O)c(C(=O)O)cn3-c2ccc(F)cc2F)C1` (stereo not given), which “activity change, negative = inhibition” value is on record?
**A.** Its value is 10.6% (inactive).

**Q.** For `C=C[C@H]1CN2CC[C@H]1C[C@H]2[C@H](O)c1ccnc2ccc(OC)cc12`, which “activity change, negative = inhibition” value is on record?
**A.** The value was -0.0598% (inactive).

**Q.** For `CC(C)(C)NC[C@H](O)COc1cccc2c1CCCC2=O`, which “activity change, negative = inhibition” value is on record?
**A.** The value was -8.09% (inactive).

**Q.** Which “activity change, negative = inhibition” value does the source give for `Oc1ccccc1C=NCc1ccccc1` here?
**A.** Its value is 7.33% (inactive).

**Q.** Which “activity change, negative = inhibition” value does the source give for `C=C1c2cccc(O)c2C(O)=C2C(=O)[C@]3(O)C(O)=C(C(N)=O)C(=O)[C@@H](N(C)C)[C@@H]3[C@@H](O)[C@H]12` here?
**A.** Its value is -30.2% (inactive).

**Q.** For `CC(=O)O[C@H]1C[C@@H]2CC[C@@H]3[C@H](CC[C@@]4(C)[C@H]3C[C@H]([N+]3(C)CCCCC3)[C@@H]4OC(C)=O)[C@@]2(C)C[C@@H]1N1CCCCC1`, which “activity change, negative = inhibition” value is on record?
**A.** The value was 24.4% (inactive).

**Q.** For `CCCCNC(=O)NS(=O)(=O)c1ccc(N)cc1`, which “activity change, negative = inhibition” value is on record?
**A.** Its value is -0.857% (inactive).

**Q.** With `c1ccc(CC2=NCCN2)cc1` as the molecule, how does the “activity change, negative = inhibition” value read?
**A.** The value was 14.7% (inactive).

**Q.** With `CCNC(=O)NCc1cccc(Cl)c1` as the molecule, how does the “activity change, negative = inhibition” value read?
**A.** Its value is -3.32% (inactive).

**Q.** With `CCCCCCCCCCCCCC[N+](C)(C)Cc1ccccc1` as the molecule, how does the “activity change, negative = inhibition” value read?
**A.** The value was 52.9% (inactive).

**Q.** With `O=C(Oc1cccc2cccnc12)c1ccccc1` as the molecule, how does the “activity change, negative = inhibition” value read?
**A.** The value was -4.62% (inactive).

**Q.** For `Clc1cccc(C(c2ccc3nc[nH]c3c2)n2ccnc2)c1` (stereo not given), which “activity change, negative = inhibition” value is on record?
**A.** The value was 2.42% (inactive).

**Q.** For `CNCCc1ccccn1`, which “activity change, negative = inhibition” value is on record?
**A.** The value was 2.06% (inactive).
